# Out of some 39,000 compounds screened, about 3,300 (8.5%) were called active. Shown is part of a subset that was picked to be rich in actives.
# Test system: HepG2
# Assay: cytotoxicity call (relative viability < 0.9)
# Conditions: 10 µM
row,Structure (SMILES),cytotoxicity call
1,NCc1ccccc1-c1ccco1,inactive
2,C[C@H]1CN([C@@H](C)CO)C(=O)Cc2cc(N(C)C)ccc2O[C@H]1CN(C)S(=O)(=O)c1ccc(Cl)cc1,active
3,CN(C)CCC=C1c2ccccc2CCc2ccccc21.Cl,active
4,O=C(Oc1cccc2cccnc12)c1ccccc1,active
5,COc1ccc2c(C)cc(=O)oc2c1,inactive
6,C[C@@H]1CN([C@@H](C)CO)C(=O)Cc2cc(NC(=O)Nc3ccccc3)ccc2O[C@H]1CN(C)Cc1ccc(Cl)c(Cl)c1,inactive
7,CCCC#Cc1cnc2c(c1)C(=O)N([C@@H](C)CO)C[C@H](C)[C@H](CN(C)S(=O)(=O)c1cccc(OC)c1)O2,inactive
8,COC(=O)C(Cc1ccccc1)NC(=O)C(N)CC(=O)O (configuration not stated),inactive
9,C[C@H]1CCCCO[C@@H](CN(C)Cc2ccc(C(F)(F)F)cc2)[C@@H](C)CN([C@@H](C)CO)C(=O)c2cc(NC(=O)Nc3ccc4c(c3)OCO4)ccc2O1,inactive
10,C[C@@H]1CN([C@H](C)CO)C(=O)c2cc(NC(=O)C3CCCCC3)ccc2O[C@@H]1CN(C)Cc1ccc(Oc2ccccc2)cc1,active
11,CN(C)CCN1CCNCC1,inactive
12,C[C@H](CO)N1C[C@H](C)[C@@H](CN(C)S(=O)(=O)c2ccc(Cl)cc2)OCCCC[C@H](C)Oc2ccc(NS(=O)(=O)c3ccc(Cl)cc3)cc2C1=O,inactive
13,Cc1ccc(S[C@]2(C(=O)O)CC(=O)N(C3Cc4ccccc4C3)[C@@H]2c2ccc(CO)cc2I)cc1,inactive
14,COc1cc(C=CC(=O)N2CCCCCCC2)cc(OC)c1OC,inactive
15,CCS(=O)(=O)Nc1ccc2c(c1)C(=O)N(C)C[C@H](OC)[C@@H](C)CN(C(=O)c1ccc3c(c1)OCO3)[C@@H](C)CO2,inactive
16,COc1ccc(NC(=O)N(C)C[C@H]2Oc3c(NS(=O)(=O)c4cn(C)cn4)cccc3C(=O)N([C@@H](C)CO)C[C@H]2C)cc1,inactive
17,N#Cc1c(Oc2ccc(F)c(NC(=O)Cc3cccc(C(F)(F)F)c3)c2)ccc2nc(NC(=O)C3CC3)sc12,active
18,CCCCC(CC)COC(=O)C=Cc1ccc(OC)cc1 (configuration not stated),inactive
19,C[C@@H]1CCCCO[C@@H](CN(C)Cc2ccc(C(=O)O)cc2)[C@H](C)CN([C@H](C)CO)C(=O)c2cc(NC(=O)Cc3ccccc3)ccc2O1,inactive

row,Structure (SMILES),cytotoxicity call
1,C[C@@H]1CN([C@@H](C)CO)C(=O)c2cc(NC(=O)Cn3cnnn3)ccc2O[C@H]1CN(C)C(=O)Nc1cccc2ccccc12,inactive
2,C[C@@H]1CN([C@H](C)CO)C(=O)c2cccc(NS(=O)(=O)c3ccccc3)c2O[C@H]1CN(C)Cc1ccc(Oc2ccccc2)cc1,inactive
3,O=C(CCCCCCC(=O)Nc1ccc([C@@H]2O[C@H](CSc3ccncc3)C[C@H](c3ccccc3)O2)cc1)NO,inactive
4,CN(CCO)c1ccccn1,inactive
5,COC(=O)c1c(C(=O)OC)c2n(c(=O)c1-c1ccccc1)[C@@H]1c3ccccc3O[C@@](COCc3ccc(OC)cc3)([C@@H]1COC(=O)c1ccccc1)N2C,inactive
6,C[C@H]1CN([C@@H](C)CO)S(=O)(=O)c2ccc(C#CC3(O)CCCC3)cc2O[C@@H]1CN(C)C(=O)Nc1ccccc1,inactive
7,C[C@H](CO)N1C[C@H](C)[C@H](CN(C)C(=O)c2ccncc2)OCCCC[C@H](C)Oc2ccc(NS(=O)(=O)c3ccc(Cl)cc3)cc2C1=O,inactive
8,COc1ccc(S(=O)(=O)N(C)C[C@@H]2Oc3ccc(NC(=O)Cc4ccccc4)cc3CC(=O)N([C@H](C)CO)C[C@@H]2C)cc1,active
9,COc1ccc(S(=O)(=O)Nc2ccc3c(c2)C(=O)N([C@H](C)CO)C[C@H](C)[C@@H](CN(C)C(=O)c2ccccc2)OCCCC[C@@H](C)O3)cc1,inactive
10,C[C@@H]1CN([C@H](C)CO)C(=O)c2cc(NS(C)(=O)=O)ccc2O[C@@H](C)CCCCO[C@H]1CN(C)CC1CC1,inactive
11,COCC(=O)N1C[C@H](C)[C@H](OC)CN(C)C(=O)c2cc(NC(=O)c3ccc(OC)cc3)ccc2OC[C@H]1C,inactive
12,COc1ccc(CN(C)C[C@@H]2OCCCC[C@H](C)Oc3ccc(NC(=O)Nc4cccc5ccccc45)cc3C(=O)N([C@@H](C)CO)C[C@@H]2C)cc1,inactive
13,C[C@@H]1CN([C@H](C)CO)C(=O)c2cc(NC(=O)c3ccccc3)ccc2O[C@@H](C)CCCCO[C@H]1CN(C)Cc1ccc2c(c1)OCO2,active
14,Cn1c(=O)n2n(c1=O)[C@H](C1CC1)C=C1CN3[C@@H]([C@H](Cc4ccccc4)OC(=O)[C@@H]3Cc3ccc(N=[N+]=[N-])cc3)[C@@H]12,inactive
15,O=C(C[C@@H]1CC[C@H]2[C@@H](COC[C@@H](O)CN2C(=O)c2ccccc2)O1)NCCCN1CCOCC1,inactive
16,COc1ccc(CN(C)C[C@H]2Oc3ccc(NC(=O)Nc4ccc(C(F)(F)F)cc4)cc3C(=O)N([C@@H](C)CO)C[C@H]2C)cc1,active
17,C[C@@H]1CN([C@H](C)CO)C(=O)c2c(c3ccccc3n2C)-c2ccccc2CO[C@@H]1CN(C)Cc1cccc(O)c1,inactive
18,C[C@H](CO)N1C[C@H](C)[C@@H](CN(C)CC2CCCCC2)OCCCC[C@H](C)Oc2ccc(NC(=O)Nc3cccc4ccccc34)cc2C1=O,active

# From the antibiotic and cytotoxicity screens of Wong et al. (2023)
